One may read the inhibition as the drop in the measured response relative to a control, in per cent.

The target of experiment [1] is MAP/microtubule affinity-regulating kinase 3 (Homo sapiens) (UniProt P27448). The settings on record: at 1 µM.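 Also: reported values are averaged percent inhibition of MARK3.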
The target of experiment [2] is T1, MAP/microtubule affinity-regulating kinase 4 (Homo sapiens) (UniProt Q96L34).
T1 sequence (whole entry): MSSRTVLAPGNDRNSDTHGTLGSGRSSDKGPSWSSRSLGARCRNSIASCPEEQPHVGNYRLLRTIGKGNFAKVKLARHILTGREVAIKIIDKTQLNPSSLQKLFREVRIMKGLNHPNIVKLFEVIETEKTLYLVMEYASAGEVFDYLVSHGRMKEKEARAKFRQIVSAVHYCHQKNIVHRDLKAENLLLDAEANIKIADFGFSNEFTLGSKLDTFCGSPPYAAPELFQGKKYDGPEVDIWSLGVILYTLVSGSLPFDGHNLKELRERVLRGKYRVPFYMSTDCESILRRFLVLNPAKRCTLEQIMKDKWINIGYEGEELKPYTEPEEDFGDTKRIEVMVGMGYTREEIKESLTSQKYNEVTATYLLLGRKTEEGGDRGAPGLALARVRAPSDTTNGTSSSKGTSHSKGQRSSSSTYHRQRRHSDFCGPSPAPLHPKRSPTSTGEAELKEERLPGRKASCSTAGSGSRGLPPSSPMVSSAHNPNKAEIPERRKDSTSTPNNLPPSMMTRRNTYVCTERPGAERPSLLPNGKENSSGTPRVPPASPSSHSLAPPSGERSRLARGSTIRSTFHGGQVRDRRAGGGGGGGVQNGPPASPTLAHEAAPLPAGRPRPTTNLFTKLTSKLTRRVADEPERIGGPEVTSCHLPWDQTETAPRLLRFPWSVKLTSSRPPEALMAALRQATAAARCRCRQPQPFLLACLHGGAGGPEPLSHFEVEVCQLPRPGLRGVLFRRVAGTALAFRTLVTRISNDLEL
The settings on record: at 0.1 µM.

Experiment [3] addresses T1, MAP/microtubule affinity-regulating kinase 4 (Homo sapiens). The conditions noted are these: at 1 µM.
Experiment [4] deals with Maternal embryonic leucine zipper kinase (Homo sapiens) (UniProt Q14680). The conditions noted are these: at 0.1 µM.
The target is the same in experiment [5]. The settings on record: at 1 µM.
Experiment [6] concerns the target MAP kinase-interacting serine/threonine-protein kinase 1 (Homo sapiens) (UniProt Q9BUB5). The conditions noted are these: at 0.1 µM.
The target is the same in experiment [7]. The conditions noted are these: at 1 µM.
In experiment [8] the target is MAP kinase-interacting serine/threonine-protein kinase 2 (Homo sapiens) (UniProt Q9HBH9). The settings on record: at 0.1 µM.
Experiment [9] shares this target. The settings on record: at 1 µM.
Experiment [10] addresses Serine/threonine-protein kinase MARK2 (Homo sapiens) (UniProt Q7KZI7). The settings on record: at 0.1 µM.
For experiment [11] the target is unchanged. The conditions noted are these: at 1 µM.
For experiment [12], the target named is PAS domain-containing serine/threonine-protein kinase (Homo sapiens) (UniProt Q96RG2). The settings on record: at 0.1 µM.
Experiment [13] shares this target. The conditions noted are these: at 1 µM.
Experiment [14] deals with Phosphorylase b kinase gamma catalytic chain, skeletal muscle/heart isoform (Homo sapiens) (UniProt Q16816). The conditions noted are these: at 0.1 µM.
For experiment [15] the target is unchanged. The conditions noted are these: at 1 µM.
Experiment [16] has as its target T2, Phosphorylase b kinase gamma catalytic chain, liver/testis isoform (Homo sapiens) (UniProt P15735).
T2 sequence (whole entry): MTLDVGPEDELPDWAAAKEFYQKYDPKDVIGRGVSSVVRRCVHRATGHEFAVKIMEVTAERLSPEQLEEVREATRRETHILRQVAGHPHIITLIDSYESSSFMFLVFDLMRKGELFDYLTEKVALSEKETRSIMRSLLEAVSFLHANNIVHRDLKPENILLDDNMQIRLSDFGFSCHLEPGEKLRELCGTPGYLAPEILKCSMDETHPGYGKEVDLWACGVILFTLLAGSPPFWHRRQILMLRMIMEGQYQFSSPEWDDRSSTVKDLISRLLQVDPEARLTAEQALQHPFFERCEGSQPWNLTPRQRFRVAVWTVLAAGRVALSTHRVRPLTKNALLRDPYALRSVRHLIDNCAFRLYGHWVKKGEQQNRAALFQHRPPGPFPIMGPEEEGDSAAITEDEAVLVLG
The settings on record: at 0.1 µM.

In experiment [17] the target is T2, Phosphorylase b kinase gamma catalytic chain, liver/testis isoform (Homo sapiens). The settings on record: at 1 µM.
Experiment [18] addresses Serine/threonine-protein kinase pim-1 (Homo sapiens) (UniProt P11309). The conditions noted are these: at 0.1 µM.
The target is the same in experiment [19]. The conditions noted are these: at 1 µM.
Experiment [20] concerns the target Serine/threonine-protein kinase pim-2 (Homo sapiens) (UniProt Q9P1W9). The conditions noted are these: at 0.1 µM.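 Also: reported value is the mean percent inhibition of PIM2, measured in the GSK PKIS kinase inhibitor set screen.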

Chain of MAP kinase-interacting serine/threonine-protein kinase 2 (Homo sapiens) (Q9HBH9 whole entry, looked up): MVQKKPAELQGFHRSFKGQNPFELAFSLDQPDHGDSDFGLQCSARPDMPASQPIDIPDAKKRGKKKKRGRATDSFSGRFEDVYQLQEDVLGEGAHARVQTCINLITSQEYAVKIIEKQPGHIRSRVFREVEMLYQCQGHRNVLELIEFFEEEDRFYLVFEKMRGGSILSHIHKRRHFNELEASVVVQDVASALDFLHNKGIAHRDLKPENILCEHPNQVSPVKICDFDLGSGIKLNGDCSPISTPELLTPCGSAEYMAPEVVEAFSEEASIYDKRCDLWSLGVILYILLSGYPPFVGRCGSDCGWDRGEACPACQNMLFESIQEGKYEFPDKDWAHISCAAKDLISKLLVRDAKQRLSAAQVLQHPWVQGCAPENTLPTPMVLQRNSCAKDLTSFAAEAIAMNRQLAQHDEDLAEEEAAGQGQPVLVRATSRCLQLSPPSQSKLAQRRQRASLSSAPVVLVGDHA
Chain of Phosphorylase b kinase gamma catalytic chain, skeletal muscle/heart isoform (Homo sapiens) (Q16816 whole entry, looked up, canonical isoform): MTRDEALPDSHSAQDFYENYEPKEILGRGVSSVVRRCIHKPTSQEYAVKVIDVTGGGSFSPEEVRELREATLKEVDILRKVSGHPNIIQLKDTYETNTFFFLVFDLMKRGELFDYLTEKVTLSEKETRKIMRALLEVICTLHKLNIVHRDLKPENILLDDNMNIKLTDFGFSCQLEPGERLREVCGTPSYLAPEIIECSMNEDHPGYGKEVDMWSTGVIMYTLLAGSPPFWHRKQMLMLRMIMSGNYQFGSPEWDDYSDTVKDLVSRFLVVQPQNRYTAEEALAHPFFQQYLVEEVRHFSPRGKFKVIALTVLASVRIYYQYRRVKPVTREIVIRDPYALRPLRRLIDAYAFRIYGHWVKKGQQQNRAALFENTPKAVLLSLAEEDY
Chain of Maternal embryonic leucine zipper kinase (Homo sapiens) (Q14680 whole entry, looked up): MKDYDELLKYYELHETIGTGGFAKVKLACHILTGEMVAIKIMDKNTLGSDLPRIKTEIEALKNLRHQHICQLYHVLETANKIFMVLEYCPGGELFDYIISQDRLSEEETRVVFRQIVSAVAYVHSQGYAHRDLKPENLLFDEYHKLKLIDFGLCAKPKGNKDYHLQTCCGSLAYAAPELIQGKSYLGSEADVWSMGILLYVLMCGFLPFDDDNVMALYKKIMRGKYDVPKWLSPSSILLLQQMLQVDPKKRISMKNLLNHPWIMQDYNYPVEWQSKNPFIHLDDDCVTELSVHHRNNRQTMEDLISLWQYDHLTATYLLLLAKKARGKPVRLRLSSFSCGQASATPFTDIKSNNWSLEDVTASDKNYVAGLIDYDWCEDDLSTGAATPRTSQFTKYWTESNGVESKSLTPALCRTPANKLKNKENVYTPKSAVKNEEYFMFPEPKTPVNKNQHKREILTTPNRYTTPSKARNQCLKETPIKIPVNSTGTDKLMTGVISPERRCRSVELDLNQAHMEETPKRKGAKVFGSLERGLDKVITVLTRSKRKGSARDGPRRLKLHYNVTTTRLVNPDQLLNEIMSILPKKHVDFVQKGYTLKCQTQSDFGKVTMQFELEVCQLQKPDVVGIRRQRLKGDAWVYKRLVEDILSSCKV
Chain of Serine/threonine-protein kinase pim-2 (Homo sapiens) (Q9P1W9 whole entry, looked up): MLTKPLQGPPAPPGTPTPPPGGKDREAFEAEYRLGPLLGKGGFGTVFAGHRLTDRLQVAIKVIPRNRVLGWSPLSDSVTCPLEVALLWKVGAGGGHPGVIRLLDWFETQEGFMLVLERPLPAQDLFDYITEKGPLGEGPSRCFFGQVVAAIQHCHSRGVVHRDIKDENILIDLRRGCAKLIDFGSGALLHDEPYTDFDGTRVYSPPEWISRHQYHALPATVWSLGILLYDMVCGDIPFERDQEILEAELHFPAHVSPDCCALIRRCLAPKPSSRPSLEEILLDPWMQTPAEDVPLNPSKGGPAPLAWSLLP
Chain of MAP kinase-interacting serine/threonine-protein kinase 1 (Homo sapiens) (Q9BUB5 whole entry, looked up): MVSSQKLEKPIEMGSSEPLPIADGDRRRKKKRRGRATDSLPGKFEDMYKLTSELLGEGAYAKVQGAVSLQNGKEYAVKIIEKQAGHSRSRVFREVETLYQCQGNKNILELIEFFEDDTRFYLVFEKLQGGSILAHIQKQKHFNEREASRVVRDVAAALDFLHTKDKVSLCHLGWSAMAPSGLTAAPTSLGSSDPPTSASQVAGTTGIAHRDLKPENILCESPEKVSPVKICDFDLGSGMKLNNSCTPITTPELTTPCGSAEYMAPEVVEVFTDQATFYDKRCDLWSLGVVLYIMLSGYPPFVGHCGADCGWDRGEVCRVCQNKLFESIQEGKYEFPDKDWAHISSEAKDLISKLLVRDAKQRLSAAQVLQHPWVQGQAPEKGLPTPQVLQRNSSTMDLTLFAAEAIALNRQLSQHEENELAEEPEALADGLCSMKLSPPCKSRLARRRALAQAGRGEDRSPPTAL
Chain of Serine/threonine-protein kinase MARK2 (Homo sapiens) (Q7KZI7 whole entry): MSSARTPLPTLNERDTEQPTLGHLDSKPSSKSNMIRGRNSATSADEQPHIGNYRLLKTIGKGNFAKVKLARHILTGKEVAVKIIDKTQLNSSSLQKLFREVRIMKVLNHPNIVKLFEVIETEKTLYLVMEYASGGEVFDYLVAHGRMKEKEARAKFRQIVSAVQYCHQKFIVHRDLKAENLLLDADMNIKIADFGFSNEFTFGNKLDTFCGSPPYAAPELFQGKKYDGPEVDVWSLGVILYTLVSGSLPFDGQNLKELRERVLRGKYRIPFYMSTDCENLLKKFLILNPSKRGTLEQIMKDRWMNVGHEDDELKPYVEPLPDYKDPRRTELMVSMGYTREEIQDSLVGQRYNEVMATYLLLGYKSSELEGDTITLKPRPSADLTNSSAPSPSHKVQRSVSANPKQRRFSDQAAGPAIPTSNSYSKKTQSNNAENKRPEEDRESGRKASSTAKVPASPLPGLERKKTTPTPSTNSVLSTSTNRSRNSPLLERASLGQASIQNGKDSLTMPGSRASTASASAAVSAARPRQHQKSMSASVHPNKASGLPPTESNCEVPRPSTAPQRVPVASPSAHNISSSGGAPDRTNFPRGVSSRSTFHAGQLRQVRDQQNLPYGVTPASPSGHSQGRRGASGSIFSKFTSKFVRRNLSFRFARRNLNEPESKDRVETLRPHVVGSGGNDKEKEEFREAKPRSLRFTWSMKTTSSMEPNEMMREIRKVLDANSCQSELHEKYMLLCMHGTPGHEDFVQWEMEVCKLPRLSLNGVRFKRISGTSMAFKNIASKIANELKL
Chain of PAS domain-containing serine/threonine-protein kinase (Homo sapiens) (Q96RG2 whole entry, the tested form may be a part): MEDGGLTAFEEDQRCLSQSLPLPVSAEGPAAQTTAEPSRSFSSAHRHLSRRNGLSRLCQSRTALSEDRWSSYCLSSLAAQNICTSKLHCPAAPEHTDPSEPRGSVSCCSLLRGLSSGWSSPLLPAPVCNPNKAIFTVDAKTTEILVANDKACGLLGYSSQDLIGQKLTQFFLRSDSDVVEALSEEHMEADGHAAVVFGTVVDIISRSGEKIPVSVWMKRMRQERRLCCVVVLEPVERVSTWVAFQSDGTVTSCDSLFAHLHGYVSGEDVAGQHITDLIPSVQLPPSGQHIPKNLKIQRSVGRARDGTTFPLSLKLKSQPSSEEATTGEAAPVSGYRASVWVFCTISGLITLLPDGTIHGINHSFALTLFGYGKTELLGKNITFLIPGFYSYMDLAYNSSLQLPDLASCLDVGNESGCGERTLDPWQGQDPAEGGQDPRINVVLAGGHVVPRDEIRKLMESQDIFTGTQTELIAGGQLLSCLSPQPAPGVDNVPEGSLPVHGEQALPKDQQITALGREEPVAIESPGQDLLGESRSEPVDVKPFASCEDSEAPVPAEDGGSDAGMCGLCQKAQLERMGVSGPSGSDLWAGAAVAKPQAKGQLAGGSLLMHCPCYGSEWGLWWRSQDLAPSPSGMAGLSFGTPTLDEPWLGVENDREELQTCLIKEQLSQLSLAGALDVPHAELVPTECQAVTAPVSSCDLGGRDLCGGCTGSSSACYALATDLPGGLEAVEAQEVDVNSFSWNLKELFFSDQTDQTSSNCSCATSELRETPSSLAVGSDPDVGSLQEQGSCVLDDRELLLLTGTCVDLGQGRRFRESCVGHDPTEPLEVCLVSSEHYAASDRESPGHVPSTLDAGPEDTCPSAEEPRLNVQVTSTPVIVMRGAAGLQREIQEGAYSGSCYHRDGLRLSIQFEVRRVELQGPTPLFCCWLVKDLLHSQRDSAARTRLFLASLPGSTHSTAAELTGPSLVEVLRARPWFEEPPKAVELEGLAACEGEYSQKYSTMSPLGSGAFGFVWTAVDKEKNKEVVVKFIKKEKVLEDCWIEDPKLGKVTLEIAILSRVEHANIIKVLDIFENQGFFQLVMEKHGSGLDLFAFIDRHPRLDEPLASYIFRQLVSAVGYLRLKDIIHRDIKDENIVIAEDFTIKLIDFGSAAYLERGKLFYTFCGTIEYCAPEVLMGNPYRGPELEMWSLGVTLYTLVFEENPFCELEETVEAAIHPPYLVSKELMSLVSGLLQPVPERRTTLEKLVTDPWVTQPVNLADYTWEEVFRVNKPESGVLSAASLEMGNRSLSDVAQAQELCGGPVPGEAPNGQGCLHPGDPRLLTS
Chain of Serine/threonine-protein kinase pim-1 (Homo sapiens) (P11309 whole entry, looked up): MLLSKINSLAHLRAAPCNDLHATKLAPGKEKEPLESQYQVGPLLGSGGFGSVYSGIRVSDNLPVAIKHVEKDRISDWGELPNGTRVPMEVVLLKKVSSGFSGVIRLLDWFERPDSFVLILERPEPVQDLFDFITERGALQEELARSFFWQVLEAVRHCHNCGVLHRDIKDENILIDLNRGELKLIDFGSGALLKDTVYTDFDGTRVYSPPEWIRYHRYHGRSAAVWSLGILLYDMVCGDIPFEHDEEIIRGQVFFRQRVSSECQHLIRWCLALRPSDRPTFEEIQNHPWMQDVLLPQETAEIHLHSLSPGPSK

For the compound `CS(=O)(=O)CCNCc1coc(-c2ccc3ncnc(Nc4ccc(OCc5ccccc5)cc4)c3c2)c1`, the inhibition in [1] was determined as 3.7%; in experiment [2], 1.75%; in experiment [3], 1.07%; in experiment [4], 3.52%; in experiment [5] it was 6.96%; in experiment [6] it was 3.46%. Also, the inhibition in experiment [7] was 9.67%; in experiment [8], 3.42%; in experiment [9] it was 14.1%; in [10], -0.55%; in experiment [11], 2.39%; in experiment [12] it was 0.45%. For the same compound, the inhibition was 0.89% in experiment [13]; 2.33% in experiment [14]; 6.25% in experiment [15]; 3.94% in experiment [16]; 3.59% in experiment [17]; 1.45% in experiment [18]. Also, the inhibition in [19] is 1.25%; in [20], -0.56%.
For the compound `COc1ccc(CNC(=O)c2ccc(-c3cc(-c4nnc(C)o4)ccc3C)cc2)cc1`, the inhibition in experiment [1] came out at 0.99%; in [2], 2.25%; in experiment [3], 1.91%; in experiment [4], 0.76%; in experiment [5] it was 1.99%; in [6], 4.23%. Further, the inhibition in experiment [7] was determined as 9.25%; in experiment [8], 4.37%; in [9], 8.59%; in [10], 1.99%; in [11], 0.82%; in experiment [12], 2.29%. In addition, the inhibition in experiment [13] is 8.41%; in experiment [14] it was 3.84%; in experiment [15] it was 6.56%; in experiment [16] it was 3.12%; in [17], 9.31%; in experiment [18], 1.62%. In addition, the inhibition in experiment [19] was 1.96%; in experiment [20] it was 2.9%.
On to `CCn1c(-c2nonc2N)nc2c(C#CC(C)(C)O)ncc(OC3CCNCC3)c21`, for which the inhibition in experiment [1] came to 77.7%; in experiment [2], 14%; in experiment [3], 62.1%; in experiment [4], 21.2%; in [5], 76.4%; in [6], 1.74%. For the same compound, the inhibition is 2.25% in experiment [7]; 2.54% in [8]; 2.87% in experiment [9]; 19.3% in experiment [10]; 62.2% in experiment [11]; -0.02% in experiment [12]. For the same compound, the inhibition in experiment [13] came to 13.1%; in experiment [14], 1.52%; in experiment [15] it was 3.09%; in [16] it was 4.06%; in experiment [17], 3.58%; in experiment [18], 2.62%. The inhibition in experiment [19] worked out at 24.1%; in experiment [20], 1.16%.
As to `CCCN(CCS(C)(=O)=O)Cc1ccc(-c2ccc3ncnc(Nc4ccc(OCc5cccc(F)c5)c(Cl)c4)c3c2)o1`, the inhibition in experiment [1] is -0.4%; in experiment [2], 0.58%; in experiment [3], -0.36%; in [4], 3.57%; in experiment [5], 3.34%; in [6] it was 3.79%. The inhibition was 9.77% in [7]; 2.98% in [8]; 10.9% in experiment [9]; -0.65% in [10]; -0.2% in experiment [11]; 0.15% in experiment [12]. Moreover, the inhibition in [13] is -0.42%; in [14] it was 1.09%; in experiment [15], 2.68%; in [16], 1.93%; in experiment [17] it was 1.35%; in experiment [18], 0.83%. In addition, the inhibition in [19] is 0.67%; in experiment [20], -0.45%.
On to `CCCN1CCC(c2ccc(Nc3nc(Nc4cc(F)ccc4C(N)=O)c4cc[nH]c4n3)c(OC)c2)CC1`, for which the inhibition was 66.6% in experiment [1]; 7.27% in experiment [2]; 42.6% in experiment [3]; 21.7% in [4]; 78.7% in experiment [5]; 5.57% in experiment [6]. The inhibition in [7] came out at 10.7%; in experiment [8], 3.26%; in experiment [9] it was 7.76%; in [10], 7.99%; in experiment [11], 41%; in [12] it was 0.01%. Moreover, the inhibition came to 20.7% in experiment [13]; 51.3% in experiment [14]; 80.7% in experiment [15]; 25.7% in experiment [16]; 71.7% in experiment [17]; 7.64% in experiment [18]. The inhibition in experiment [19] worked out at 45.3%; in experiment [20], 1.98%.
As to `CCn1c(-c2nonc2N)nc2c(C#CC(C)(C)O)nc(OC[C@H](N)c3ccccc3)cc21`, the inhibition in experiment [1] turned out to be 35.4%; in experiment [2], 1.25%; in experiment [3] it was 18.4%; in experiment [4], 17.7%; in experiment [5], 82.1%; in [6], 1.77%. Besides, the inhibition in experiment [7] is 2.97%; in experiment [8] it was 3.54%; in [9], 2.92%; in experiment [10] it was 1.39%; in experiment [11] it was 18.1%; in experiment [12] it was -0.65%. Further, the inhibition was 8.04% in experiment [13]; 2.23% in experiment [14]; -1.37% in experiment [15]; 2.76% in [16]; 5.27% in experiment [17]; 1.54% in experiment [18]. The inhibition came out at 3.63% in experiment [19] and 0.71% in experiment [20].
Turning to `Fc1ccc(-c2nn3ccccc3c2-c2ccncc2)cc1`, the inhibition in [1] is -0.24%; in experiment [2] it was 0.11%; in experiment [3], -0.34%; in [4] it was 3.07%; in experiment [5] it was 6.94%; in [6], 0.31%. The inhibition was 3.36% in [7]; -0.39% in experiment [8]; 3.58% in experiment [9]; -0.63% in [10]; 0.53% in experiment [11]; -0.17% in experiment [12]. Moreover, the inhibition in experiment [13] is -0.32%; in experiment [14], 2.42%; in experiment [15], 2.09%; in experiment [16], 0.28%; in experiment [17], -0.7%; in experiment [18] it was -0.39%. Moreover, the inhibition was 0.04% in experiment [19] and -0.3% in [20].

The values above are taken from ChEMBL document CHEMBL1961873, “Compounds: GSK PKIS; Assays: Nanosyn kinase panel” (2012).
